Experimental data reported in PubChem BioAssay.
Unmarked numbers belong to inactive results. Activity calls are given as the source filed them. Unless noted, no stated cut-off is given here; in the data, active means inhibition above about 33%; inactive means the rest.

Legend:
[1] = StAR promoter reporter inhibitors, counter-screen for LRH-1 inverse agonist project, cell-based, luminescence, high throughput (AID 651611; in the data active means inhibition above about 28%); details: StAR promoter luciferase reporter counterscreen, at 3.6 µM, hits give high values
[2] = target: Nuclear receptor subfamily 5 group A member 2 (Homo sapiens) (UniProt O00482); assay: LRH-1 (NR5A2) inverse agonists, retest, confirmation, cell-based, luminescence (AID 651613; in the data active means inhibition above about 42%;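 further: HEK293T cells co-transfected with LRH-1 and StAR promoter luciferase reporter; 0% = vehicle wells and 100% = parental cells lacking receptor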); details: cell-based LRH-1 luciferase reporter, inverse agonism; at 3.6 µM; hits give high values
Nuclear receptor subfamily 5 group A member 2 (Homo sapiens), sequence (O00482 whole entry, looked up): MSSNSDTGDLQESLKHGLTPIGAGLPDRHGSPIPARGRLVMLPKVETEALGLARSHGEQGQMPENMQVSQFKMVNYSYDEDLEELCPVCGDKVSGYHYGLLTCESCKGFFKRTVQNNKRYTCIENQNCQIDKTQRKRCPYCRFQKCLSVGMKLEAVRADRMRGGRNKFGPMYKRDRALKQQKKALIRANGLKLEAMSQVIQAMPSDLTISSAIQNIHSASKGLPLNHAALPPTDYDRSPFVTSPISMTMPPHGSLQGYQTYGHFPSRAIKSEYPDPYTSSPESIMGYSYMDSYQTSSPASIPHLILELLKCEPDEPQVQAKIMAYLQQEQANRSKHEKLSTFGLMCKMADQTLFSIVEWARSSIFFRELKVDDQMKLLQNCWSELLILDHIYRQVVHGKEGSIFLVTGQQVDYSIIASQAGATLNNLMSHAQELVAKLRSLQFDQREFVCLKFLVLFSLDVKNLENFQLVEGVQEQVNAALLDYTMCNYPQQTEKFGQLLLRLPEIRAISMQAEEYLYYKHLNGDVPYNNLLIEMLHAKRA

[3] = target: Steroidogenic factor 1 (Homo sapiens) (UniProt Q13285); assay: SF1 (NR5A1) inverse agonists, counter-screen for LRH-1 inverse agonist project, cell-based, luminescence, high throughput (AID 651614; in the data active means inhibition above about 44%;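 further: cells cotransfected with StAR promoter reporter and SF1 expression vector; 0% = vehicle on cells with receptor and 100% = vehicle on cells lacking receptor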); details: cell-based SF1 luciferase reporter, at 3.6 µM, hits give high values
Steroidogenic factor 1 (Homo sapiens), sequence (Q13285 whole entry, looked up, the tested form may be a part): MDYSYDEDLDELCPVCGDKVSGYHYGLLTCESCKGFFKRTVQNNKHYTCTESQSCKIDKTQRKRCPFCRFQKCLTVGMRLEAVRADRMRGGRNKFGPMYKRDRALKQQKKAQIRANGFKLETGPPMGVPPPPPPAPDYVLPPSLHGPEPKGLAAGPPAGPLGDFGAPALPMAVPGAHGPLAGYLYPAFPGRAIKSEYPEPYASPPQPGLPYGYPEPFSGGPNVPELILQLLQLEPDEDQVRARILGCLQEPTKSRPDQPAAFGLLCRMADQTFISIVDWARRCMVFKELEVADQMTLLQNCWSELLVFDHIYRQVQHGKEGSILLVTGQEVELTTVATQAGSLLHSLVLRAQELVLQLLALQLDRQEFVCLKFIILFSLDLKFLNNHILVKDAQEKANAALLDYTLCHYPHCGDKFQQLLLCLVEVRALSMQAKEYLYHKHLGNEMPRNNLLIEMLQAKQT

[4] = VP16 transactivation reporter inhibitors, counter-screen for LRH-1 inverse agonist project, cell-based, luminescence, high throughput (AID 651615); details: Gal4-VP16 luciferase reporter cells, at 3.6 µM, hits give high values

Row | Structure (SMILES) | inhibition [1] | inhibition [2] | inhibition [3] | inhibition [4]
1 | Cc1ccc(Cn2cnc3ccccc32)cc1C | 2.29% | 36.2% | 32.6% | 7.91%
2 | c1ccc(-c2nc(N3CCCCCC3)c3ccccc3n2)nc1 | 24.7% | 63.5% (active) | 74.8% (active) | 39.3% (active)
3 | CCCn1c(=NC(=O)CCS(=O)(=O)c2ccccc2)sc2cc(S(N)(=O)=O)ccc21 | 1.11% | 32.3% | 31.1% | -13.8%
4 | CCC(NC(=O)c1cc(COc2cc(C)c(Cl)c(C)c2)on1)c1ccncc1 (configuration not stated) | 0.99% | 52.5% (active) | 50.9% (active) | 8.52%
5 | CC(NC(=O)c1ccco1)C(c1cccs1)N1CCN(c2ccccc2F)CC1 (configuration not stated) | 3.57% | 49.3% (active) | 42.6% | 13%
6 | Cc1c([N+](=O)[O-])cc(C(=O)Nc2ccc(Cc3ccncc3)cc2)cc1[N+](=O)[O-] | 7.17% | 48.7% (active) | 45% (active) | -0.27%
7 | CCN(Cc1ccccc1)c1ccc(/C=N/NS(=O)(=O)c2ccc(C)c([N+](=O)[O-])c2)cc1 | 10.9% | 40.7% | 61.3% (active) | 9.15%
8 | Cc1sc2ncnc(NCCc3ccc(S(N)(=O)=O)cc3)c2c1C | 14.7% | 53% (active) | 54.6% (active) | 50% (active)
9 | Cc1cccc(NC(=O)CSc2ccc(-c3ccco3)nn2)c1C | 4.66% | 44.6% (active) | 39.2% | -3.56%
10 | CC1(c2ccc3ccccc3c2)NC(=O)N(CC(=O)N2CCN(Cc3ccc(C#N)cc3)CC2)C1=O (configuration not stated) | 32.1% (active) | 66.1% (active) | 62.4% (active) | 53.5% (active)
11 | CCCOc1ccc(NC(=O)CC2C(=O)N(C)C(=S)N2Cc2ccc3c(c2)OCO3)cc1 (configuration not stated) | 6.7% | 57.6% (active) | 53.2% (active) | 5.2%
12 | CC[C@@H](C(=O)[C@@H](C)[C@@H](O)[C@H](C)[C@@H]1O[C@@H]([C@@H](CC)C(=O)O)CC[C@@H]1C)[C@H]1O[C@]2(C=C[C@@H](O)[C@]3(CC[C@@](C)([C@H]4CC[C@](O)(CC)[C@H](C)O4)O3)O2)[C@H](C)C[C@@H]1C | 87% (active) | 103% (active) | 92.7% (active) | 92.3% (active)
13 | COc1cccc(-c2cc(C(=O)Nc3ccncc3)c3ccccc3n2)c1 | 9.54% | 35.2% | 39.4% | -5.71%
14 | Cc1c(C#N)c(O)n(CCO)c(=O)c1N=Nc1ccccc1 | 13.4% | 44.4% (active) | 41.7% | 6.91%
15 | c1ccc(C2=Nn3c(nnc3-c3n[nH]c4c3CCC4)SC2)cc1 | 47.6% (active) | 50.8% (active) | 40.7% | -147%
16 | O=C(c1ccc([N+](=O)[O-])o1)N1CCc2ccccc21 | -6.72% | 51.8% (active) | 59% (active) | -36.3%
17 | O=C(Nc1ccccc1C(=O)NCCCn1ccnc1)c1ccccc1 | 14.8% | 53.6% (active) | 42.1% | -3.84%
18 | Cc1cc2oc(C(=O)NCc3ccncc3)c(C)c2cc1C | -3.56% | 36.2% | 39.6% | 3.82%
19 | COc1ccnc(Oc2ccccc2)c1C(=O)N/C=N/OCc1ccccc1F | 12.8% | 56.9% (active) | 48.8% (active) | -12.9%
20 | COc1ccc(CCNC(=O)CSc2nc3[nH]ncc3c(=O)n2-c2ccc(C)c(Cl)c2)cc1OC | 13.2% | 61.3% (active) | 56.5% (active) | -6.41%
21 | O=C(CSc1nnc(Cc2cccs2)n1-c1ccccc1)Nc1ccc2c(c1)OCCO2 | -2.83% | 34.8% | 31.1% | -2.43%
22 | C=CC(=O)N1C/C(=C/c2ccc(F)cc2)C(=O)/C(=C\c2ccc(F)cc2)C1 | 27.1% | 80% (active) | 86.7% (active) | 63% (active)
23 | COc1ccc(-c2ccc(C(=O)NCc3ccncc3)c3occc23)c(C)c1 | 29.2% (active) | 69.7% (active) | 70.1% (active) | 46.4% (active)
